Our source for the growth inhibition, inhibition and outcome values is PubChem BioAssay.

The nature of experiment [1]: antimalarial activity against Dd2 strain (AID 2302;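 active = growth inhibition above 50% at the single 2 µM test dose, taken to imply half-maximal potency below 2 µM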;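 note: 0% = DMSO untreated growth and 100% = chloroquine plus artemisinin killed control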). Conditions: P. falciparum Dd2 in RBCs, LDH growth readout, 72 h; at 2 µM; active compounds read high.
Experiment [2] can be described thus: human hepatoma cell viability loss – ATP luminescence, cytotoxicity control for P. falciparum antimalarial project, primary screen (AID 2303;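 active = inhibition above 50%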;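 note: 0% = DMSO wells and 100% = digitonin-killed cells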). Particulars: HepG2 viability, 24-48 h, at 10 µM, active compounds read high.
The target in experiment [3] is L-lactate dehydrogenase (Plasmodium falciparum (isolate CDC / Honduras)) (UniProt Q27743). Kind of experiment: PfLDH activity inhibition – cell lysate, 3D7 strain, counter-screen for P. falciparum growth inhibition project (AID 2304).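 Note: 0% = vehicle and 100% = reference inhibitor.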 Particulars: P. falciparum 3D7 crude extract, LDH APAD/NBT absorbance; at 2 µM; active compounds read high.
Experiment [4] in a line: inhibition of 3D7 malaria parasite growth – strain 3D7 (AID 2306).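 Note: 0% = DMSO wells and 100% = chloroquine plus artemisinin control wells.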 Conditions: P. falciparum 3D7 erythrocytic growth, LDH absorbance, 72 h; at 2 µM; active compounds read high.
The target of experiment [5] is Calcium-dependent protein kinase 1 (Plasmodium falciparum (isolate 3D7)) (UniProt P62344). Kind of experiment: PfCDPK1 kinase inhibitors, biochemical, TCAMS library (AID 1159585; cut-off not given, nearly all actives have IC50 up to about 0.98 µM;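 note: inhibitors leave more ATP so luminescence rises with inhibition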). Conditions: recombinant PfCDPK1, Kinase-Glo ATP depletion luminescence. A general note: Kinase-Glo reads ATP consumption through a luciferase reaction.
Experiment [6] addresses Plasmodium falciparum protein kinase 6 (PK6, PF3D7_1337100) (UniProt Q8IDW1). Kind of experiment: PfPK6 kinase inhibitors, biochemical, TCAMS library (AID 1159586). Particulars: recombinant PfPK6, Kinase-Glo ATP depletion luminescence.
Experiment [7] concerns the target Protein kinase 7 (PK7), Plasmodium falciparum 3D7 (PF3D7_0213400) (UniProt Q7YTF7). The experiment can be described thus: inhibition of Plasmodium PK7 catalytic activity – biochemical, TCAMS antimalarial set, Kinase-Glo luminescence (AID 1159587). Conditions: recombinant PfPK7, Kinase-Glo ATP depletion luminescence.
Experiment [8] addresses Calcium-dependent protein kinase 4 (Plasmodium falciparum (isolate 3D7)) (UniProt Q8IBS5). The experiment can be described thus: PfCDPK4 kinase inhibitors, biochemical, TCAMS library (AID 1159588; cut-off not given, nearly all actives have IC50 up to about 0.91 µM). Particulars: recombinant PfCDPK4, Kinase-Glo ATP depletion luminescence.

The structures appear in SMILES notation. A number with no mark means an inactive call. For some of these results: Potency and affinity values are given separately. Activity calls are given as the source filed them. Unless noted, the rule behind the calls is not given here.

Chain of Protein kinase 7 (PK7), Plasmodium falciparum 3D7 (PF3D7_0213400) (Q7YTF7 1-343): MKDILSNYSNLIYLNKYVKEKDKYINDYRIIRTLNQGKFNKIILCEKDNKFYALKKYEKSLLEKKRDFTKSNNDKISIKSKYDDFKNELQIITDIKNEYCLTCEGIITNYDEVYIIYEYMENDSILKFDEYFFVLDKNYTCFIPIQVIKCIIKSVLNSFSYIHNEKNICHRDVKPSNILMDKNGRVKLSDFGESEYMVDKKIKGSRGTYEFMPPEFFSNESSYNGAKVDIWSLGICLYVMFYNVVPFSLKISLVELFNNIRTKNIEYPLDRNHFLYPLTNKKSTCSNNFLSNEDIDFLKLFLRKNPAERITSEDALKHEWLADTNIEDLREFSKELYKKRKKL
Chain of Plasmodium falciparum protein kinase 6 (PK6, PF3D7_1337100) (Q8IDW1 1-305): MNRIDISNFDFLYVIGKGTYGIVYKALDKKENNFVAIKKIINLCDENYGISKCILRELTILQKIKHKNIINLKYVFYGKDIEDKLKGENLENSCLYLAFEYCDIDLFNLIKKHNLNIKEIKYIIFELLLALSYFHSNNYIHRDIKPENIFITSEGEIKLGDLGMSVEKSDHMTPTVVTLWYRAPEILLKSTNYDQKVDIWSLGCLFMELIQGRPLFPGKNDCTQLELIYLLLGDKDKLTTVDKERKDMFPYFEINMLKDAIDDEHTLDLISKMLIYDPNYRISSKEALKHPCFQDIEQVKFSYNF
Chain of L-lactate dehydrogenase (Plasmodium falciparum (isolate CDC / Honduras)) (Q27743 whole entry, looked up): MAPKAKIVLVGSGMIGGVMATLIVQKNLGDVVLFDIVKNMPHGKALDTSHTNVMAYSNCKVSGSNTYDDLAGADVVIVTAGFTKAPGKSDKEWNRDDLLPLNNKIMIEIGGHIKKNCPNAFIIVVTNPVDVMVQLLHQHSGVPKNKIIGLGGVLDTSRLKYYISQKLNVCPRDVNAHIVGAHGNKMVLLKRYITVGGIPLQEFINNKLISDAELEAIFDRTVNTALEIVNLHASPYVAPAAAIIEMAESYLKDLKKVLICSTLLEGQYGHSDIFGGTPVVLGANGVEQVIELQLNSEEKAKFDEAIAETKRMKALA
Chain of Calcium-dependent protein kinase 4 (Plasmodium falciparum (isolate 3D7)) (Q8IBS5 whole entry, looked up): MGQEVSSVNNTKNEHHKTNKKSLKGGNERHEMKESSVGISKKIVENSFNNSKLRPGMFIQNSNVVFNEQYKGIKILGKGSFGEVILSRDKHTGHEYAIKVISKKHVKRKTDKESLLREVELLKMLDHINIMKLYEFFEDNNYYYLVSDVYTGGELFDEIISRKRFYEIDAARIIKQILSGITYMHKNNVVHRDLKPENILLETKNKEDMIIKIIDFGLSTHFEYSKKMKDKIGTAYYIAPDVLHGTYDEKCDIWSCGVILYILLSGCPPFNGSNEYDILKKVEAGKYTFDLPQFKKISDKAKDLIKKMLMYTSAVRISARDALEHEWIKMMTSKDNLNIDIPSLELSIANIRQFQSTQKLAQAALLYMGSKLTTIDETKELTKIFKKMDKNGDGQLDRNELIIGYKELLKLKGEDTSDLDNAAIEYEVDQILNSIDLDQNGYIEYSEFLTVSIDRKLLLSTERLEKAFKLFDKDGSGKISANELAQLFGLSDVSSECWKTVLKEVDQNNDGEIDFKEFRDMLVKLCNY
Chain of Calcium-dependent protein kinase 1 (Plasmodium falciparum (isolate 3D7)) (P62344 whole entry, looked up): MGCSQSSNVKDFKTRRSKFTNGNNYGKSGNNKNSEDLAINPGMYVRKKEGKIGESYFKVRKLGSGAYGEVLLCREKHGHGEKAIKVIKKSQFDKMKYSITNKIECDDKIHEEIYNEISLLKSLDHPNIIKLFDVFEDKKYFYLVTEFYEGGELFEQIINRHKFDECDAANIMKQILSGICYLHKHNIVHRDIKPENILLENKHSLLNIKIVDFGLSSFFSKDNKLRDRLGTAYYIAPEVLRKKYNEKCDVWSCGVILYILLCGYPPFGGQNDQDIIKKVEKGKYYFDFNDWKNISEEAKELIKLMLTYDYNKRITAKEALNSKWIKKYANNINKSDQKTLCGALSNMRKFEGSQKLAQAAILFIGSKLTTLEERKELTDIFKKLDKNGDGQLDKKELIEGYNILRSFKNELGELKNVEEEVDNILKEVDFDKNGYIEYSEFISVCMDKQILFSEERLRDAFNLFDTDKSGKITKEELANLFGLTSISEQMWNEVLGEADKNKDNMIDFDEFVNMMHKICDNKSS

One may read the inhibition as the drop in the measured response relative to a control, in per cent. As for `COc1cc(NC(=O)c2sc(-c3ccc(Cl)cc3)cc2NC(=O)CN2CCCC2)ccc1OCCN1CCCC1`, the growth inhibition in experiment [1] is 79% (active); in experiment [4], 86% (active). The inhibition was 29% in experiment [2] and 3% in experiment [3]. Besides, the result in experiment [5], in experiment [6], in experiment [7] and in experiment [8] was inactive.

Regarding `Cc1cc(NC(=O)Nc2ccc3ccn(C)c3c2)c2ccccc2n1`, the growth inhibition in experiment [1] was 69% (active); in experiment [4], 102% (active). The inhibition in experiment [2] is 11%; in experiment [3], -1%. Moreover, the outcome in experiment [5], in experiment [6], in experiment [7] and in experiment [8] was inactive.

As for `CC1CN(c2ccc(NC(=O)c3ccc(F)cc3)cc2)CCN1Cc1cccc(F)c1` (stereo not given), the growth inhibition in experiment [1] was 76% (active); in experiment [4], 81% (active). Besides, the values for the inhibition in experiment [2] and in experiment [3] were 11% and 2%, respectively. For the same molecule, the result in experiment [5], in experiment [6], in experiment [7] and in experiment [8] was inactive.

With `O=C(NCC1Cc2cc(Oc3ccccc3)ccc2O1)c1ccc([N+](=O)[O-])o1` (stereo not given), the values for the growth inhibition in experiment [1] and in experiment [4] were 81% (active) and 88% (active), respectively. Further, the results for the inhibition in experiment [2] and in experiment [3] were 83% (active) and -3%, respectively. Besides, the outcome in experiment [5], in experiment [6], in experiment [7] and in experiment [8] was inactive.

With `Cc1cnccc1/C=C/c1cccc(OCCN2CCc3ccc(S(C)(=O)=O)cc3CC2)c1`, the growth inhibition is 80% (active) in experiment [1] and 93% (active) in experiment [4]. Moreover, the results for the inhibition in experiment [2] and in experiment [3] were 9% and -4%, respectively. In addition, the result in experiment [5], in experiment [6], in experiment [7] and in experiment [8] was inactive.

Take `CCCCNCc1ccc(-c2nc(CN(CCCn3ccnc3)C(=O)C3COc4ccccc4O3)cs2)cc1` (stereo not given): the growth inhibition is 8% in experiment [1] and 93% (active) in experiment [4]. The inhibition was 6% in experiment [2] and -4% in experiment [3]. Further, the result in experiment [5], in experiment [6], in experiment [7] and in experiment [8] was inactive.

Regarding `O=c1c2sc(-c3ccc(Cl)cc3)cc2ncn1Cc1ccc(OCCN2CCCC2)c2ccccc12`, the growth inhibition in experiment [1] was 81% (active); in experiment [4], 100% (active). Also, the inhibition in experiment [2] is 38%; in experiment [3] it was 1%. Besides, the result in experiment [5], in experiment [6], in experiment [7] and in experiment [8] was inactive.

For the molecule `COc1cc(NC(=O)Nc2ccnc3ccccc23)cc(OC)c1`, the figures for the growth inhibition in experiment [1] and in experiment [4] were 34% and 98% (active), respectively. The inhibition in experiment [2] is 11%; in experiment [3] it was -6%. Further, the result in experiment [5], in experiment [6], in experiment [7] and in experiment [8] was inactive.

As to `N=C(N)c1cc(Br)cc(NC(=O)Nc2cc(Br)cc(C(=N)N)c2)c1`, the values for the growth inhibition in experiment [1] and in experiment [4] were 76% (active) and 93% (active), respectively. Further, the inhibition in experiment [2] is 0%; in experiment [3], -4%. For the same molecule, the outcome in experiment [5], in experiment [6], in experiment [7] and in experiment [8] was inactive.

Consider `COc1ccc2nc3cc(Cl)ccc3c(NCCCCN3CCNCC3)c2c1`, for which the results for the growth inhibition in experiment [1] and in experiment [4] were 75% (active) and 102% (active), respectively. In addition, the inhibition in experiment [2] was 29%; in experiment [3], -5%. Further, the outcome in experiment [5], in experiment [6], in experiment [7] and in experiment [8] was inactive.

Turning to `CCN1CCN(CCCCNc2c3ccccc3nc3ccccc23)CC1`, the growth inhibition in experiment [1] is -5%; in experiment [4], 100% (active). Moreover, the inhibition was 22% in experiment [2] and 8% in experiment [3]. In addition, the outcome in experiment [5], in experiment [6], in experiment [7] and in experiment [8] was inactive.

With `O=C(C=Cc1ccc(F)cc1)N1CCN(S(=O)(=O)c2ccc(Cl)cc2)CC1`, the results for the growth inhibition in experiment [1] and in experiment [4] were 93% (active) and 91% (active), respectively. Moreover, the inhibition was 10% in experiment [2] and -2% in experiment [3]. The result in experiment [5], in experiment [6], in experiment [7] and in experiment [8] was inactive.

As for `CCOc1ccc(C(=O)Nc2cc3c(c(C(F)(F)F)c2)CCNC3)cc1Cl`, the results for the growth inhibition in experiment [1] and in experiment [4] were 1% and 91% (active), respectively. Also, the values for the inhibition in experiment [2] and in experiment [3] were 4% and -4%, respectively. In addition, the result in experiment [5], in experiment [6], in experiment [7] and in experiment [8] was inactive.

Turning to `Cc1ccc(C(=O)Nc2cccc(CN3CCCN(Cc4ccc(O)cc4)CC3)c2)s1`, the growth inhibition in experiment [1] was 23%; in experiment [4] it was 90% (active). Also, the figures for the inhibition in experiment [2] and in experiment [3] were 17% and -4%, respectively. Also, the result in experiment [5], in experiment [6], in experiment [7] and in experiment [8] was inactive.

As for `Cc1noc(C)c1C(=O)N1CCCC(c2[nH]c3c(C)cccc3c2-c2ccncc2)C1` (stereo not given), the growth inhibition is 101% (active) in experiment [1] and 102% (active) in experiment [4]. Besides, the inhibition in experiment [2] was 16%; in experiment [3], 6%. Further, the outcome in experiment [5], in experiment [6], in experiment [7] and in experiment [8] was inactive.

For `Brc1ccc(Nc2ccnc3cc(-c4nccs4)ccc23)cc1Oc1ccnc2cc(-c3nccs3)ccc12`, the growth inhibition in experiment [1] was 83% (active); in experiment [4] it was 91% (active). In addition, the inhibition in experiment [2] is 15%; in experiment [3] it was -4%. Moreover, the outcome in experiment [5], in experiment [6], in experiment [7] and in experiment [8] was inactive.

Take `CC(C)C[C@H](NC(=O)c1cc2ccccc2s1)C(=O)N[C@H]1CCN(Cc2ccc(OC3CCN(C)C3)c(Cl)c2)C1` (stereo not given in full): the growth inhibition is 65% (active) in experiment [1] and 97% (active) in experiment [4]. For the same molecule, the inhibition in experiment [2] is 68% (active); in experiment [3], 2%. The outcome in experiment [5], in experiment [6], in experiment [7] and in experiment [8] was inactive.

Consider `COc1ccccc1C1CCN(C2CCC(NC(=O)/C=C/c3ccc4c(c3)OC(F)(F)O4)CC2)CC1` (stereo not given), for which the growth inhibition is 31% in experiment [1] and 98% (active) in experiment [4]. The inhibition was 52% (active) in experiment [2] and -2% in experiment [3]. Besides, the outcome in experiment [5], in experiment [6], in experiment [7] and in experiment [8] was inactive.

For `CN(C)CCNC(=O)c1csc(Nc2ccc(Cl)c(Cl)c2)n1`, the growth inhibition in experiment [1] and in experiment [4] was 100% (active) each time. Besides, the inhibition is 4% in experiment [2] and -3% in experiment [3]. Besides, the outcome in experiment [5], in experiment [6], in experiment [7] and in experiment [8] was inactive.

Consider `CCc1cn2c3c(cc(C(=O)N[C@@H](Cc4cc(F)cc(F)c4)[C@H](O)CNC4CCCCC4)cc13)N(C)S(=O)(=O)CC2`, for which the growth inhibition in experiment [1] was 99% (active); in experiment [4], 100% (active). For the same molecule, the inhibition in experiment [2] was 9%; in experiment [3], -6%. The result in experiment [5], in experiment [6], in experiment [7] and in experiment [8] was inactive.
